# Laboratory results taken from PubChem BioAssay (NCATS).
# Values without a mark were called inactive. No rule for the calls is given here.
# Test system: HIV-1 nucleocapsid protein NCp7 (binding to TG oligonucleotide)
# Test: HIV Nucleocapsid (AID 346);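 also: potency is for inhibitors that block NC binding and lower polarization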
# Settings: HIV-1 NC / fluorescein-TGTGTGTG probe, fluorescence polarization
# Outline: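 HIV-1 NC (100 nM) binding to fluorescein-labelled ssDNA TG4xF (10 nM) in Hepes pH 7.5, 250mM NaCl, 1uM ZnCl2, TCEP and 2-mercaptoethanol; compounds pin-transferred, 1 hr room temperature, fluorescence polarization read on CCD imager.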
# Potency is read from the fitted curve at half-maximal effect.
row,SMILES,Potency [µM]
1,CS(=O)(=O)Nc1cccc(-c2cncnc2NCc2cccs2)c1,> 20
2,Cc1noc(C)c1-c1cncnc1NCCN1CCOCC1,> 20
3,O=c1c(-c2cccs2)nc2cnc(Oc3ccccc3)nc2n1Cc1cccs1,> 20
4,COc1ccc(-c2nc3cnc(Oc4cccc(Cl)c4)nc3n(C3CC3)c2=O)cc1,> 20
5,COc1ccc(Oc2ncc3nc(-c4cccs4)c(=O)n(C)c3n2)cc1,> 20
6,COc1ccccc1-c1nccc(NC2CCNCC2)n1,> 20
7,COc1ncc2nc(-c3ccccc3)c(=O)n(C3CC3)c2n1,> 20
8,CS(=O)(=O)Nc1cccc(-c2nccc(-n3ccnc3)n2)c1,> 20
9,CN(C)c1ncc2nc(-c3cc(F)cc(F)c3)c(=O)n(CCc3ccccc3)c2n1,> 20
10,Cc1cnc(CNc2cc(-c3cccnc3)ncn2)cn1,> 20
11,O=c1cnc2cnc(Oc3cccc(Cl)c3)nc2n1CCc1ccccc1,> 20
12,Cc1cccc(CNc2cc(-c3ccccc3Cl)ncn2)c1,> 20
13,O=C(c1cccc(F)c1)N1CCC[C@@]2(CCN(c3ncccn3)C2)C1,> 20
14,CC(C)NC(=O)N1CCC2(CC1)CCN(C(=O)c1ccco1)CC2,> 20
15,COc1ccc(C(=O)N2CCC3(CCCN(c4cccc(-c5ccccc5)c4)C3)CC2)cc1,> 20
16,Cn1cccc1C(=O)N1CCC[C@@]2(CCN(c3cccc(-c4ccccc4)c3)C2)C1,> 20
